Source: PubChem BioAssay (National Center for Advancing Translational Sciences (NCATS))
Giardia kill: Giardia lamblia killing | AID 540267 | activity change, % at 7.66 µM, hits read low | 340,000 compounds, 0.15% hits | Giardia lamblia trophozoite viability; in the data active = activity change below about -80%; inconclusive = between about -30% and that limit;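 also: parasites exposed to compound for two days anaerobically before the ATP read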
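Media and compound were dispensed first, then trophozoites at 100 cells/well; plates sat 48 hrs at 37 deg C without oxygen before ATP luminescence reagent was added and read after 15-30 min at room temperature.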
S-ASM inh: human S-ASM enzyme inhibition | placental ASM, HMU-PC fluorogenic substrate, 60 min | AID 504937 | 340,000 compounds, 0.006% hits | Potency, µM (series often up to 57.5 µM), actives largely listed as inhibitors | P17405
Target sequence (P17405 47-631 limits assumed): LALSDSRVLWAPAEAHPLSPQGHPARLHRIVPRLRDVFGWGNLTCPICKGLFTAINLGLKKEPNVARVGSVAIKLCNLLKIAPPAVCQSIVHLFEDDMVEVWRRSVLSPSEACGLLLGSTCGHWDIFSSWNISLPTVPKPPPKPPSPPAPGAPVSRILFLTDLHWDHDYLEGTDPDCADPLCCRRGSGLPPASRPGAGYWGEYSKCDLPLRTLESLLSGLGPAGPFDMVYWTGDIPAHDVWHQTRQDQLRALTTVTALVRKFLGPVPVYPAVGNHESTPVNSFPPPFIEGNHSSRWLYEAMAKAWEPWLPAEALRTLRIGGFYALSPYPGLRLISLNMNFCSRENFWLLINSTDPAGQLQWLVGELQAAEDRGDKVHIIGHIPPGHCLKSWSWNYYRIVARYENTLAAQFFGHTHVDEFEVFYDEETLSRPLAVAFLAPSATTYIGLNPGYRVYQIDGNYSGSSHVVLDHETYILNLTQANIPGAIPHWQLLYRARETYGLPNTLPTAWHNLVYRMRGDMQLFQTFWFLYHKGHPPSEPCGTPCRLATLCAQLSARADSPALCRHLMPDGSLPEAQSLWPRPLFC
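Fluorescence read-out (Ex 386 nm, Em 447 nm) after stopping the reaction at pH 10. Enzyme: ASM from human placenta; substrate HMU-PC0, 9 uM final; 60 min, 37 °C. Compound preincubation 10 min, ambient temperature.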
KB-3-1 cytotox: kills parental KB-3-1 adenocarcinoma cells | KB-3-1 viability, CellTiter-Glo ATP luminescence, 72 h | Potency, µM (doses to about 46.1 µM), actives largely listed as cytotoxic | 400,000 compounds, 1.4% hits; also: nearly all actives have a fitted effect of over 60% in size
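KB-3-1 cells, DMEM (no phenol red) + 10% FBS; compound by pin transfer, 72 h, 37 °C. Readout: CellTiter-Glo luminescence after 10 min. Data normalized, curve-fitted.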
MCF10A rereplic: DNA re-replication induction in MCF 10a cells | MCF 10A DNA re-replication, Hoechst nuclear intensity, 48 h | 350,000 compounds, 2.9% hits | Potency, µM (highest dose often 46.1 µM), actives largely listed as activators; also: nearly all actives have a fitted effect of over 50% in size
KB-V1 cytotox: kills drug-selected multidrug resistant KB-V1 cells. Potency, µM (doses to about 46.1 µM), hits mostly cytotoxic. 400,000 compounds, 3.4% hits. KB-V1 MDR cells viability, CellTiter-Glo, 72 h; also: nearly all actives have a fitted effect of over 60% in size
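Readout: CellTiter-Glo luminescence, 10 min after addition. Cells: KB-V1 MDR subline, 72 h at 37 degrees C with compound. Analysis: corrected, normalized data fitted to concentration-effect curves.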
SW480 rereplic: inducers of DNA re-replication in SW480 colon cancer cells. 340,000 compounds, 1.8% hits. AID 624297. Potency, µM (series often up to 46.1 µM), hits mostly activators. SW480 DNA re-replication, Hoechst DNA content imaging, 48 h; also: nearly all actives have a fitted effect of over 55% in size
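Image-based DNA-content assay: after two days of treatment, nuclei were labelled with the DNA dye Hoechst and imaged, and hits were compounds raising the count of nuclei showing high fluorescence intensity.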
A number is an active result; n = inactive; u = inconclusive; x = not tested or not shown; ! = not confirmed by another sample. This is a sample that favours compounds with a hit; in the whole collection about 6.9% have one here. Unless noted, calls follow the shape of the dose curve; as a rule, active = well fitted curve in the direction sought with a large enough effect; inconclusive = small, poorly fitted or top-dose-only effect, or another doubt; inactive = no such curve, though single readings can be large; an effect the other way counts as inactive or inconclusive.

SMILES	Giardia kill	S-ASM inh	KB-3-1 cytotox	MCF10A rereplic	KB-V1 cytotox	SW480 rereplic
CCOC(=O)C1=C(C)NC(C)=C(C(=O)OCC)C1c1ccc(O)cc1	n	n	n	n	n	n
CN(CC(=O)Nc1ccccc1Cl)C(=O)COC(=O)CCN1C(=O)C2CC=CCC2C1=O (centres undefined)	n	n	n	n	n	n
CN(C)c1ccc(S(=O)(=O)NCC(=O)NCCOc2ccccc2F)cc1[N+](=O)[O-]	n	n	n	n	n	u
C[N+](C)(C)CC(=O)N/N=C/c1c2ccccc2cc2ccccc12	n	n	n	18µM	u	n
Cc1ccc(Cn2ncc3c(N4CCN(Cc5ccc(Cl)cc5)CC4)ncnc32)cc1	n	n	u	u	2.6µM	n
O=C1CCN(Cc2ccccc2)CCN1[C@H](CO)Cc1ccccc1	n	n	n	n	u	5.2µM
CCN1CCN(CCCNC(=O)Cn2c(-c3cccs3)cc3cc(F)ccc32)CC1	x	x	n	x	n	x
O=C(NCc1ccccc1)C1C(c2ccc3c(c2)OCO3)=Nc2ccccc2N1C(=O)c1ccco1 (centres undefined)	x	x	7.31µM	x	u	x
Cc1ccc(S(=O)(=O)N2C[C@@H](C)[C@]3(C2)[C@H](O)[C@H](OC(=O)Nc2c(C)noc2C)C[C@H]2C(=O)N(c4ccccc4)C(=O)[C@H]23)cc1	x	x	n	x	n	x
CC(C)N1CCc2c(sc(NC(=O)c3nc4ccccc4s3)c2C(N)=O)C1	n	n	n	n	u	u
COC(=O)c1ccc(/C=C/C(=O)c2ccc(OC)c(OC)c2)cc1	n	n	u	u	u	u
Cn1c(=O)oc2cc(S(=O)(=O)N3CCC(C(=O)N4CCN(c5cccc(Cl)c5)CC4)CC3)ccc21	x	x	n	x	n	x
O=C(NCCc1nc2ccccc2n1Cc1ccc(Cl)cc1)c1ccccc1	x	x	n	x	u	x
COc1ccccc1NC(=O)CSc1nnnn1-c1ccccc1OC	n	n	n	0.651µM	n	n
Cc1cccc(NC(=O)c2ccccc2SCc2ccc(F)cc2)n1	n	n	n	n	21µM	n
Cc1nn(CCCC(=O)Nc2cnn(Cc3ccc(F)cc3)c2)c(C)c1[N+](=O)[O-]	n	n	n	n	n	n
O=C(Nc1ccccc1)c1snc2c(=O)[nH]cnc12	n	n	u	n	4.1µM	n
Cc1cc(C)c2c(c1)C1C=CCC1C(C(=O)O)N2 (centres undefined)	n	x	x	x	x	x
COCCCNC(=S)N1CCN(c2ccc([N+](=O)[O-])cc2)CC1	n	n	u	n	16.4µM	n
CNC(=O)c1ccsc1NC(=O)c1sc2ccccc2c1Cl	n	n	n	29µM	n	u
COC(=O)[C@@]12C[C@@H](CC(=O)NCc3ccc(OC)c(OC)c3)C(=O)N(CCc3ccc(OC)c(OC)c3)C1=CCC(C)(C)C2	x	x	n	x	u	x
Cc1cccc(C)c1Nc1c(-c2ccc(N3CCOCC3)cc2)nc2cnccn12	n	n	n	23µM	n	u
COC(=O)Cn1c2ccc(OC)cc2c2nc3ccccc3nc21	n	n	n	n	n	n
CCCCOc1ccc(CNC(=O)c2ccc(-c3nc(CN4CCc5ccccc54)c(C)o3)cc2)cc1	x	x	18.4µM	x	u	x
CN1/C(=C\C(=S)NC(=O)c2cccc(Br)c2)C(C)(C)c2ccccc21	n	n	u	u	8.2µM	u
SMILES	Giardia kill	S-ASM inh	KB-3-1 cytotox	MCF10A rereplic	KB-V1 cytotox	SW480 rereplic
CN(C)c1ccc(/C=C/c2nc3ccccc3c(=O)n2-c2ccc(C(=O)O)cc2)cc1	n	n	n	18µM	n	21µM
COc1ccc(C(=O)n2c(-c3ccco3)nc3ccccc32)cc1	n	n	u	8.91µM	u	18.4µM
CC(=O)c1ccc(NC(=S)NC(C)c2ccc(Cl)cc2Cl)cc1 (centres undefined)	n	n	n	u	18.4µM	n
CC1Cc2ccccc2N1C(=O)c1cc2c(=O)n3ccccc3nc2n1C (centres undefined)	n	n	u	u	5.8µM	n
CCN(CC)c1cc2c(c3c1ccn3C)C1CCC2C1 (centres undefined)	x	x	n	x	n	x
COc1ccccc1C(=O)N1CCC(C(=O)c2ccc(F)cc2)CC1	n	n	n	n	9.2µM	n
CCCCCN1CSC(=S)N(Cc2ccccc2)C1	n	n	u	u	u	u
Cc1ccc(S(=O)(=O)N(CC(=O)N/N=C/c2cccc(Cl)c2)c2cccc3cccnc23)cc1	n	n	u	u	u	16.4µM
